Bioassay records as filed in PubChem.
mHTT CaM bind = disrupts binding of mutant huntingtin to calmodulin | AlphaScreen His-mHTT/GST-CaM binding, luminescence | 190,000 compounds, 3.6% hits | AID 1671202 | P42858 | inhibition, % at 15 µM
Pf apPOL block = Pf-apPOL DNA polymerase inhibition; inhibition, % at 10 µM; Recombinant Pf-apPOL, molecular beacon fluorescence, 1.5 h; 210,000 compounds, 0.25% hits
Of the large screens only hits and unclear results are named; the others gave an inactive call; ! = not confirmed by another sample. Rows were chosen to be rich in hits. Some 3.6% of all compounds tested hit in one or more screens of this group. Rule as the data show it: active = inhibition above about 50%; inactive = the rest.

Cc1cc(C)c(-c2noc(C)n2)c(NC(=O)c2ccc(C(F)(F)F)cc2)n1	none
Cc1ccc2c(S(=O)(=O)O)ccc(O)c2n1	none
O=[N+]([O-])C1=Cc2ccccc2OC1c1ccccc1 (centres undefined)	none (no result: Pf apPOL block)
FC(F)(F)c1cnc(N2CCN(c3cc(C(F)(F)F)nc4ccccc34)CC2)c(Cl)c1	none (no result: mHTT CaM bind)
C=C(C)COc1ccc2c(c1)OC(=Cc1cccc(OC)c1)C2=O	mHTT CaM bind 73
C=C1CCN([C@@H](CC(C)C)C(=O)O)S(=O)(=O)c2ccccc21	none
Cc1c(Cc2ccccc2)sc(NC(=O)C(F)(F)F)c1C(N)=O	none
C=CCOc1nc2c(c(=O)n(C)c(=O)n2C)n1C	mHTT CaM bind 100!
O=C(Nc1cccc(Cl)c1)c1ccc(F)c(S(=O)(=O)NC2CCCC2)c1	none
CN1CC=C2C(C(=O)O)=C(N)C(C#N)(C#N)C(c3ccncc3)C2C1 (centres undefined)	none
O=C(Nc1cccc([N+](=O)[O-])c1)C(Cc1ccccc1)N1C(=O)C2C3CCC(C3)C2C1=O (centres undefined)	none
O=C(c1ccc(OCC2CCCN(C(=O)c3ccccc3F)C2)cc1)N1CCCC1 (centres undefined)	none
COc1ccc([C@@H]2C[C@@H](c3ccccc3)Oc3cc(C)c(Cl)c(C)c32)cc1	none
COc1cccc(C(O)CN2CCN(c3ccccc3OC)CC2)c1 (centres undefined)	none
O=C(/C=C/c1ccc(-c2ccccc2)o1)c1ccco1	none
CCCn1cnc2c1c(=O)n(CC)c(=O)n2-c1ccccc1	none
Cc1ccc(Nc2nc(-c3c(C)nc4ncccn34)cs2)cc1	mHTT CaM bind 80.0
O=C1NC(=O)N(Cc2ccc(F)cc2)C(=O)/C1=C\c1cc2c(cc1[N+](=O)[O-])OCO2	mHTT CaM bind 67.0
COc1ccc(NC(=O)c2c(Cl)cc(Cl)nc2Cl)cc1	none
COc1ccc(-c2[nH]nc3c2C2(C(=O)N(CC(=O)O)c4ccccc42)C(C#N)=C(N)O3)cc1 (centres undefined)	Pf apPOL block 72.4
O=C(NCc1ccccc1Cl)C1CCN(c2nnc(-c3ccccc3)o2)CC1	none
COc1ccc(NC(=O)C(c2cc3c(cc2[N+](=O)[O-])OCO3)N(C)Cc2ccccc2)cc1 (centres undefined)	mHTT CaM bind 61.0
O=C(NC1(c2nc(C3CC3)no2)CCCCC1)c1ccc(Br)o1	none
CCn1cc2c3c(cccc31)CN(C(=O)NC(C)C)CC2	none
O=C(Nc1nc2n(n1)C(c1ccccc1)C=C(c1ccccc1)N2)c1ccco1 (centres undefined)	mHTT CaM bind 67
COc1ccc(C(=O)N2CCN(c3ccc(C)cc3C)C(=O)C2C)cc1 (centres undefined)	none
Cn1nccc1C(=O)N1CCC(c2nc(-c3ccccc3)no2)C1 (centres undefined)	none
Cn1c(C2CCN(C(=O)c3ccsc3)C2)nc2cccnc21 (centres undefined)	none
Cc1ccccc1N1CCN(C(=O)Cc2nnc(-c3ccccc3)o2)CC1	none
CC(C)COc1ccc(S(=O)(=O)N2CCOC(c3ccccc3)C2)cc1 (centres undefined)	none
Cn1nc(C(=O)NCc2ccc(Cl)cc2)c2c1CCN(C(=O)c1ccco1)C2	none
CCc1ccc(S(=O)(=O)N=C2C=C(Nc3ccc(O)cc3)C(=O)c3ccccc32)cc1	mHTT CaM bind 72.0
CC1CCc2sc3ncnc(N4CCN(C(=O)c5ccco5)CC4)c3c2C1 (centres undefined)	none
COc1ccc(C(CC(=O)N2CCCC2)c2c[nH]c3ccccc23)cc1 (centres undefined)	mHTT CaM bind 91.2
Cc1ccccc1NC(=O)NC1CCN(c2ccccc2)C1=O (centres undefined)	none
CCN(CC)c1ccc(C(NC(=O)C(C)C)c2ccc3cccnc3c2O)cc1 (centres undefined)	mHTT CaM bind 100
O=C(NCC1CC(=O)N(c2ccc3c(c2)OCO3)C1)Nc1ccccc1Cl (centres undefined)	none
O=[N+]([O-])c1ccc(-c2csc(=Nc3ccccc3)n2CCO)cc1	none
CCC(C)(C)C(=O)N1CCC(CCOc2ccccc2F)CC1	none
Cc1cccc(NC2=C(NCCO)C(=O)c3ccccc3C2=O)c1	mHTT CaM bind 74.1
COc1ccc(C(=O)COc2ccc3c(c2)OC(=Cc2ccc(OC)cc2OC)C3=O)cc1	none
CC(C)c1ccc(-n2ccnc(NC(=O)Nc3ccccc3)c2=O)cc1	none
O=C(c1ccc(Cl)cc1)N1CCN(c2nc(CN3CCCCC3)cs2)CC1	none
Cc1ccc(C2CC(C(F)(F)F)n3nc(C(=O)N4CCCC4)cc3N2)cc1 (centres undefined)	none
CCCc1[nH]nc2c1C(c1ccccc1I)C(C#N)=C(N)O2 (centres undefined)	none
Cc1cccc(NC(NC(=O)c2ccc([N+](=O)[O-])cc2)C(Cl)(Cl)Cl)c1 (centres undefined)	mHTT CaM bind 76
Cc1cc(=O)oc2cc(OC(C)c3ccccc3)ccc12 (centres undefined)	none
O[C@H]1C[C@H](c2ccccc2)N(CC2CCCCC2)C[C@@H]1n1cc(C2CC2)nn1	mHTT CaM bind 93.4
CC(=O)CC1c2cc(F)ccc2C=C(c2ccsc2)N1c1ccc(C#CC2(O)CCCCC2)cc1 (centres undefined)	none
CCC(C)NC(=O)CSc1nc2n[nH]c(C)c2c(=N)n1-c1ccc(Br)cc1 (centres undefined)	mHTT CaM bind 75
Cc1nc(-c2ccc(C(N)=NOC(=O)c3ccc(C(F)(F)F)cc3)cc2)cs1	none (no result: mHTT CaM bind)
CC(=O)N1CCc2[nH]c3ccc(C(=O)N4CCN(C(C)C)CC4)cc3c2C1	none
